Source: PubChem BioAssay (several laboratories)
Only some compounds are listed: those with a hit (about 4.4% of all), similar ones and a draw of the others.
Cav32 inh: inhibitors of human Cav3.2 T-type calcium channel; O95180; Cav3.2-expressing cells, Fluo-4 calcium fluorescence FDSS; hits give low values; B-score at 10 µM; actives 4% (n = 100,000); AID 449739;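 active = single-dose well whose peak fluorescence ratio is a statistical outlier from its plate by either plate-standardised score or position-corrected B-score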
IL1B NFkB pot: enhances IL-1B driven NFkB nuclear translocation. HUVEC IL-1B NFkB p65 nuclear translocation imaging. activation, % at 2 µM. actives 0.3% (n = 94,000);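 active = activation above 40%, about the mean plus 3 SD, also judged a hit on visual image review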;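 also: percent activation is computed from the nuclear over cytoplasmic p65 intensity ratio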
HUVEC tox IL1B: toxic to HUVEC cells under IL-1B stimulation; AID 845; cell count reduction, % at 2 µM; actives 0.41% (n = 94,000); HUVEC cell count loss, Hoechst imaging, IL-1B stimulated;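 active = cell count reduction more than 3 SD above the screen-wide mean, cut at about 70% in these data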;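 also: normalized per plate to untreated control cells as the no-loss baseline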
NFkB transloc inh: blocks IL-1B driven NFkB nuclear translocation in HUVEC cells. AID 796. actives 0.43% (n = 94,000). HUVEC IL-1B NFkB p65 nuclear translocation imaging. inhibition, % at 2 µM;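 active = inhibition above about 30% together with a positive call from visual inspection of the well image, limit read from the data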;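 also: nuclear over cytoplasmic p65 intensity ratio measured by imaging; 0% = IL-1B stimulated DMSO wells and 100% = unstimulated DMSO wells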
Starred values were filed as active, the others as inactive; nt = not tested or not shown.

SMILES	Cav32 inh	IL1B NFkB pot	HUVEC tox IL1B	NFkB transloc inh
Cc1cc(C)c(C#N)c(SCC(=O)N2CCN(Cc3ccccc3)CC2)n1	-1	10	-14	-10
Cc1cc(NC(=O)CN2CCN(c3ccc(O)cc3)CC2)no1	0.13	-18	-14	18
Cc1ccc(S(=O)(=O)NC(=O)c2cccn2C)cc1	0.51	-1	9	1
CCc1nc(Nc2ccc(OC)c(OC)c2)c2nnn(Cc3ccccc3Cl)c2n1	0.37	36	-34	-36
COc1ccccc1CN(Cc1cc2cc(C)ccc2[nH]c1=O)Cc1nnnn1Cc1ccco1	-4.4*	-7	-14	7
Cc1cc(C)c(C)c(S(=O)(=O)N2CCC(C(=O)OCC(=O)N3c4ccccc4NC(=O)C3(C)C)CC2)c1C	-1.9	6	-6	-6
CC(C)c1ccc(NC(=O)COc2nnc(-c3cccs3)c(-c3cccs3)n2)cc1	-5.1*	0	-28	0
C=CCN1c2ccccc2[C@]23C[C@@H](C(=O)OC)N(C(=O)NCCC)C2=NC(C(=O)OC)=C(C(=O)OC)[C@H]13	-1.9	nt	nt	nt
O=C(NC1=NCCS1)C1CC(=O)N(c2ccc(F)cc2)C1 (stereo not drawn)	nt	28	-4	-28
CC(=O)C[C@H]1c2cc(F)ccc2S(=O)(=O)N1c1ccc(N(C)C)cc1	-0.31	nt	nt	nt
O=C(NCc1ccccc1)N1CCN(c2ccc(F)cc2)CC1	-4.3*	1	-18	-2
COC(=O)c1ccccc1OCCCOc1ccc(C=O)cc1OC	-0.024	1	1	-1
Cc1cccc(-c2nc(CS(=O)CC(=O)NCCCSC3CCCCC3)c(C)o2)c1 (stereo not drawn)	-7.1*	-4	-14	4
CCOc1ncccc1C(=O)Nc1ccccc1C(=O)NCc1ccc2c(c1)OCO2	0.34	nt	nt	nt
CCN1CCN(C(=O)c2ccc(Cl)c(S(=O)(=O)N3CCOCC3)c2)CC1	1.3	6	-2	-6
CC[C@@H](C)C(N)c1cn([C@@H](CCC(=O)O)C(=O)N2CCNCC2)nn1 (stereo partly drawn)	0.17	nt	nt	nt
Fc1ccc(C(c2nnnn2C2CCCC2)N2CCc3ccccc32)cc1 (stereo not drawn)	nt	0	-33	0
Cc1ccc(-c2nnc(Cc3ccc(Cl)cc3)o2)cc1	-0.016	-6	11	6
CCOC(=O)Nc1nnc(CCc2ccccc2)s1	0.78	-101	-5	101*
O=C(Nc1ccc2c(c1)OCCO2)c1cc2sccc2n1Cc1ccccc1	-5.6*	1	-12	-1
COc1ccc([N+](=O)[O-])cc1COc1cc(C)cc2oc(=O)cc(-c3ccccc3)c12	-8.7*	-15	-12	14
O=C(CCCSc1nc2ccccc2[nH]1)N1CCN(c2ccccc2)CC1	-1	-2	-2	2
CCN1C(=O)C(CC(=O)Nc2ccc(Br)cc2)N(CCCc2ccccc2)C1=S (stereo not drawn)	-4.5*	-4	-29	4
CCOC(=O)Cc1csc(NC(=O)c2c(-c3c(Cl)cccc3Cl)noc2C)n1	-4.9*	7	-10	-7
CCN(CC)S(=O)(=O)c1cc(NC(=O)Cn2cnc3ccccc3c2=O)ccc1C	nt	3	-2	-3
SMILES	Cav32 inh	IL1B NFkB pot	HUVEC tox IL1B	NFkB transloc inh
CC1CCc2c(sc3ncn4c(SCC(=O)NCc5ccco5)nnc4c23)C1 (stereo not drawn)	-4	169*	-16	-169
O=C(CCC1COc2ccccc2O1)Nc1ccc(Cl)cn1 (stereo not drawn)	-5.9*	12	-22	-12
COc1cc(S(=O)(=O)n2nc(C)cc2C)c(OC)cc1Cl	-0.98	-46	-21	46*
C=CCn1c(SCCOc2ccc(OC)cc2)nnc1C(C)NC(=O)c1ccc(OC)cc1 (stereo not drawn)	0.61	4	8	-4
COC(=O)C1C(=O)C2=C(CC1C)NC(=O)CC2c1ccccc1 (stereo not drawn)	nt	-16	-7	16
O=C(NNC(=O)c1cc(OCC(F)(F)F)ccc1OCC(F)(F)F)c1cccc(C(F)(F)F)c1	-9*	nt	nt	nt
O=C(CSc1nc2ccccc2o1)Nc1cc(C(F)(F)F)ccc1N1CCOCC1	-1.4	6	-5	-6
COc1ccc(N(C(C)C(=O)N/N=C/c2ccc(OC(C)C)cc2)S(C)(=O)=O)cc1 (stereo not drawn)	-0.61	6	6	-6
Cc1oc2cc3c(C(=O)N4CCN(c5ccccc5)CC4)c(C)oc3cc2c1C(=O)N1CCN(c2ccccc2)CC1	nt	3	1	-3
Cc1cccc(NC(=O)CSc2nc3ccccc3o2)c1	-6.9*	13	8	-14
O=C(Nc1nnc(-c2ccc3c(c2)CCCC3)o1)c1ccccc1Cl	nt	-1	27	1
OC(CCCN1CCC(O)(c2ccc(Cl)cc2)CC1)c1ccc(F)cc1 (stereo not drawn)	-1.3	nt	nt	nt
CC(Oc1ccc(Cl)cc1)c1ccnn1S(=O)(=O)c1ccccc1 (stereo not drawn)	-6.1*	-7	-1	7
CCN(CC)c1ccc(C2C(C(=O)OC(C)C)C(=O)CC(C)(O)C2C(=O)OC(C)C)cc1 (stereo not drawn)	-5.7*	11	-12	-11
O=C(CSc1nc(O)c(C2CCCCC2)c(=O)[nH]1)Nc1ccc(Cl)cc1	-7.8*	nt	nt	nt
CCOc1ccc(Br)cc1S(=O)(=O)N1CCCC1	-0.28	8	-30	-8
CCc1ccc(-c2nc(CN3CCC(C(=O)N4CCN(c5ccccc5)CC4)CC3)c(C)o2)cc1	-4	10	-3	-10
Cc1c(Cc2ccccc2)sc(N)c1C(N)=O	-1.1	-98	87*	98*
CSc1nc2ccc(NS(=O)(=O)c3ccc4c(c3)OCCO4)cc2s1	-4.5*	nt	nt	nt
CC(C)Oc1nnnn1-c1ccccc1	-0.064	2	2	-2
COc1ccc(-c2nn(-c3ccccc3)cc2C(=O)N2CCOCC2)cc1	-0.1	nt	nt	nt
COC(=O)C(O)(CC(=O)Nc1ccc(Cl)cc1F)C(F)(F)F (stereo not drawn)	0.68	-32	30	32*
O=C(NC(=S)N(Cc1ccccc1)Cc1ccccc1)c1ccccc1F	-6.2*	10	-19	-10
O=[N+]([O-])c1ccc(S(=O)(=O)NCCc2cn3ccccc3n2)cc1	-0.056	nt	nt	nt
Cc1cccc(C)c1OC1(c2ccccc2)OC(=O)c2ccccc21 (stereo not drawn)	-6.6*	-5	11	5
SMILES	Cav32 inh	IL1B NFkB pot	HUVEC tox IL1B	NFkB transloc inh
COCCn1nnnc1C(c1cccs1)N1CCN(c2cc(C)ccc2C)CC1 (stereo not drawn)	-4.3*	13	5	-13
Cc1ccccc1OCCN1C(=O)NC2(CCc3ccccc32)C1=O (stereo not drawn)	-0.24	13	-8	-13
COc1ccc(S(=O)(=O)Nc2cc(C)ccc2OC)cc1C	-7.7*	20	-17	-20
CC(C)(C)OCC(NC(=O)C(CC(N)=O)NC(=O)OC(C)(C)C)C(=O)OC(C)(C)C (stereo not drawn)	-1.2	nt	nt	nt
Cc1cc(C(c2nnnn2Cc2ccccc2)N2CCOCC2)c(C)n1-c1ccc2c(c1)OCO2 (stereo not drawn)	-4.6*	23	-16	-23
COc1cccc(C(c2nnnn2Cc2ccco2)N2CCN(c3cccc(C)c3C)CC2)c1OC (stereo not drawn)	-6.9*	4	5	-4
